Unmarked numbers belong to inactive results.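 How the source made its calls: active = AUC reduced over 20% with Padj below 0.05 in at least 2 of 3 replicates; inactive = otherwise.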
Key:
Assay in all cases: growth AUC relative to DMSO control (median of replicates) (fraction); higher = more growth (less inhibition), active = hit call of the paper
Settings in all cases: 20 µM; 24 h
[1] = tested on: Coprococcus comes
Procedure, shortened: (§1)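 OD600 was recorded every hour for 24 h in anaerobic monocultures of gut bacteria kept at 37 °C in mGAM, seeded at OD600 0.05 and given 20 µM compound in 1% DMSO. The area under each growth curve was scaled to the plate median of solvent-only wells, or to row and column medians for the industrial chemical plate. Before this step, the minimum OD was set to 0. Reported values are medians of three biological replicates run on separate days.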

[2] = tested on: Escherichia coli ED1a
Procedure, shortened: as §1

[3] = tested on: Escherichia coli IAI1
Procedure, shortened: as §1

[4] = tested on: Eubacterium rectale
Procedure, shortened: as §1

[5] = tested on: Fusobacterium nucleatum subsp. animalis
Procedure, shortened: as §1

[6] = tested on: Lactobacillus gasseri
Procedure, shortened: as §1

[7] = tested on: Lactobacillus paracasei
Procedure, shortened: as §1

[8] = tested on: Odoribacter splanchnicus
Procedure, shortened: as §1

[9] = tested on: Parabacteroides distasonis
Procedure, shortened: as §1

[10] = tested on: Parabacteroides merdae
Procedure, shortened: as §1

Row | SMILES | growth AUC [1] | growth AUC [2] | growth AUC [3] | growth AUC [4] | growth AUC [5] | growth AUC [6] | growth AUC [7] | growth AUC [8] | growth AUC [9] | growth AUC [10]
1 | COC(=O)c1ccccc1CS(=O)(=O)NC(=O)Nc1nc(OC)cc(OC)n1 | 1.02 | 0.974 | 0.978 | 0.998 | 0.999 | 0.996 | 1 | 1.02 | 0.998 | 1
2 | CCCCOCN(C(=O)CCl)c1c(CC)cccc1CC | 0.996 | 1.02 | 1.04 | 1.03 | 1.12 | 1.02 | 1.04 | 0.909 | 0.963 | 0.976
3 | COc1cnc(OC)n2nc(NS(=O)(=O)c3c(OCC(F)F)cccc3C(F)(F)F)nc12 | 1.01 | 1.01 | 1.02 | 0.954 | 0.96 | 1.08 | 0.965 | 1.01 | 1.01 | 1.01
4 | C=CCOC(Cn1ccnc1)c1ccc(Cl)cc1Cl.O=S(=O)(O)O (stereo not given) | 0.184 (active) | 0.973 | 0.954 | 0.0325 (active) | 0.925 | 0.962 | 0.881 | 0.985 | 0.951 | 0.89
5 | C=C(C)[C@H]1Cc2c(ccc3c2O[C@@H]2COc4cc(OC)c(OC)cc4[C@@H]2C3=O)O1 | 0.986 | 1 | 1.01 | 0.973 | 1.06 | 0.878 | 0.954 | 0.917 | 0.935 | 0.94
6 | CCCCN(CCCC)N=O | 0.982 | 0.995 | 1 | 1.02 | 1.02 | 1.11 | 1.02 | 1 | 1.16 | 1.01
7 | Oc1ccc(Cl)cc1Cc1cc(Cl)ccc1O | 0.965 | 0.793 (active) | 0.684 (active) | 0.497 (active) | 0.845 | 0.115 (active) | 0.47 (active) | 0.0459 (active) | 0.0176 (active) | 0.0937 (active)
8 | Cc1ccc(N(SC(F)(Cl)Cl)S(=O)(=O)N(C)C)cc1 | 1.02 | 0.974 | 0.982 | 1.03 | 1 | 1.07 | 1 | 1.02 | 1.06 | 1.04
9 | OCC(O)CCl (stereo not given) | 0.999 | 0.947 | 1 | 1 | 0.987 | 0.993 | 0.978 | 1.01 | 1.02 | 0.991
10 | CCc1cccc(C)c1N(C(=O)CCl)C(C)COC (stereo not given) | 1.03 | 1.02 | 0.983 | 1.02 | 1.1 | 1.04 | 1.02 | 0.972 | 1.03 | 0.991
11 | O=C1C2(Cl)C3(Cl)C4(Cl)C(Cl)(Cl)C5(Cl)C3(Cl)C1(Cl)C5(Cl)C24Cl (stereo not given) | 0.0378 (active) | 0.98 | 0.969 | 0.696 | 0.757 | 0.135 (active) | 0.061 (active) | 0.0248 (active) | 0.0157 (active) | 0.0229 (active)
12 | O=C(NC(=O)c1c(F)cccc1F)Nc1cc(Cl)c(OC(F)(F)C(F)F)c(Cl)c1 | 0.96 | 0.965 | 0.982 | 0.892 | 0.877 | 0.986 | 0.62 | 0.983 | 0.994 | 0.992
13 | CC(C)(C)C(O)(CCc1ccc(Cl)cc1)Cn1cncn1 (stereo not given) | 1.02 | 1.01 | 0.991 | 0.879 | 1.05 | 1.04 | 0.968 | 0.973 | 0.903 | 0.962
14 | CCOc1cc(C(C)(C)C)ccc1C1COC(c2c(F)cccc2F)=N1 (stereo not given) | 0.996 | 0.998 | 1.02 | 1 | 1.08 | 0.932 | 1.01 | 1.04 | 0.891 | 0.878
